Experimental data: PubChem BioAssay (NCATS)
Results filed as inconclusive are left out. A call without a number means that no potency is given here. Active and inactive are the calls of the source. The call rests on the fitted dose curve; in most records, active means well fitted inhibition curve with a large enough effect; inconclusive means small, poorly fitted or top-dose-only effect; inactive means flat fitted curve, though single readings scatter.

Each compound was assayed on CRL-7250 (assay: qHTS assay to identify novel small-molecules to repurpose for Merkel cell carcinoma treatment (AID 1296009; further: nearly all actives have a fitted effect of over 60% in size)). Conditions: MCC and control cell lines, CellTiter-Glo viability, 72 h; series mostly up to 92 µM.
Method in brief: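 Cell viability, measured as CellTiter-Glo luminescence, was normalized between DMSO and no-cell wells. The cells had been exposed to 8- or 11-point compound dilutions for 72 hr at 37 degree celsius.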

Q: With CC(C)CC(=O)NCCn1cc(C(=O)O)c(=O)cc1C(O)c1ccccc1 (stereo not given) as the compound, how does the Potency read?
A: inactive

Q: With CC(C)(OC1OC(CO)C(O)C(O)C1O)C1CCC(O)(CO)C2CC(=O)C(C)(O)C2C1 (stereo not given) as the compound, how does the Potency read?
A: inactive

Q: Which Potency does the source give for COc1ccc(-c2nc(-c3ccc(-c4cccc(Cl)c4)o3)[nH]c2-c2ccc(OC)cc2)cc1 here?
A: inactive

Q: For C=C1CC[C@@]2(OC1)O[C@H]1CC3C4CC=C5C[C@@H](O[C@@H]6O[C@@H](C)[C@H](O)[C@@H](O)[C@H]6O)C[C@@H](O[C@@H]6O[C@H](C)[C@H](O)[C@H](O)[C@H]6O[C@@H]6O[C@@H](C)[C@H](O)[C@@H](O)[C@H]6O)[C@]5(C)C4CC[C@]3(C)[C@H]1[C@@H]2C (stereo not given in full), which outcome is on record?
A: inactive [at 9.27 µM]

Q: Which Potency does the source give for Cc1occc(=O)c1O[C@@H]1O[C@H](COC(=O)CC(C)(O)CC(=O)O)[C@@H](O)[C@H](O)[C@H]1O (stereo not given in full) here?
A: inactive

Q: For COc1cc(CC2COC(c3ccc(OC4OC(CO)C(O)C(O)C4O)c(OC)c3)C2CO)ccc1O (stereo not given), which Potency is on record?
A: inactive

Q: How did the Potency turn out when CO[C@@H](Cc1ccc(OCCc2nc(-c3ccccc3)oc2C)c2ccsc12)C(=O)O was run?
A: inactive

Q: For CC(=O)O[C@@H]1[C@H]2[C@@H](OC(=O)c3ccccc3)[C@@H](C)C[C@]2(O)[C@H](OC(C)=O)[C@@]2(C)[C@@H]3CC(C)(C)C(=O)[C@]3(OC(C)=O)C[C@@]12C, which Potency is on record?
A: inactive

Q: For CC1CCC2C(C)(C)C(O)CCC2(C)C12Cc1c(O)cc3c(c1O2)CN(C(CCCN=C(N)N)C(=O)O)C3=O (stereo not given), which Potency is on record?
A: inactive

Q: For CC1(C)CC[C@]2(C(=O)O[C@@H]3O[C@H](CO)[C@@H](O)[C@H](O)[C@H]3O)CC[C@]3(C)C(=CCC4[C@@]5(C)C[C@@H](O)[C@H](O)[C@@](C)(CO)C5[C@H](O)C[C@]43C)C2[C@@H]1O (stereo not given in full), which Potency is on record?
A: inactive

Q: With CC1(C)CC2C3=CCC4C5(C)CCC(OC6OC(CO)C(O)C(OC7OC(CO)C(O)C(OC8OC(CO)C(O)C(OC9OC(COC%10OC(CO)C(O)C(O)C%10O)C(O)C(O)C9O)C8O)C7O)C6O)C(C)(C)C5CCC4(C)C3(C)CCC2(C(=O)O)CC1O (stereo not given) as the compound, how does the outcome read?
A: inactive [at 9.27 µM]

Q: How did the Potency turn out when C=CC(C)(O)CC/C=C(\C)C1CC=C(C)C(=O)O1 (stereo not given) was run?
A: inactive

Q: With Cc1cc(-c2ncc(-c3cccnc3)cc2/C=C/c2ccccc2)cnc1-c1cccnc1 as the compound, how does the Potency read?
A: inactive

Q: COCC1OC(n2cnc3c(=O)[nH]cnc32)C(O)C1O (stereo not given) was tested. Which Potency did it give?
A: inactive

Q: Which Potency does the source give for C=C1CCC2C(C)(C)CCC[C@]2(C)[C@H]1CC/C(C)=C/C(=O)O (stereo not given in full) here?
A: inactive

Q: How did the Potency turn out when C[C@H](NCc1ccc(OCc2ccccc2F)cc1)C(N)=O was run?
A: inactive

Q: Which Potency does the source give for COc1ccc(OC)c(C2C(C#N)=C(N)Oc3n[nH]c(-c4ccc5ccccc5c4)c32)c1 (stereo not given) here?
A: inactive

Q: COc1cc(NC(=O)c2cccc(-n3cc(NC(=O)Nc4cccc(C)c4)cn3)c2)cc(OC)c1OC was tested. Which Potency did it give?
A: inactive

Q: Which Potency does the source give for Cc1cc(C(=O)N2Cc3cnn(C)c3Nc3ccccc32)ccc1CNC(=O)N1CCN(Cc2cc(O)cc(O)c2)CC1 here?
A: inactive

Q: With O=C(NC1CCN(CC(F)(F)F)CC1)c1ccc(-c2cccc(F)c2)nc1 as the compound, how does the Potency read?
A: inactive

Q: Which Potency does the source give for O=C(/C=C/c1ccc(O)cc1)OC[C@H]1O[C@@H](O/C(=C\c2ccccc2)C(=O)O)[C@H](O)[C@@H](O)[C@@H]1O here?
A: inactive

Q: With OC[C@H]1O[C@@H](Oc2ccc(O)c3cccc(O)c23)[C@H](O)[C@@H](O)[C@@H]1O as the compound, how does the Potency read?
A: inactive

Q: With CNC(=O)c1ccc2cc([C@@]3(O)CCn4cncc43)ccc2c1 as the compound, how does the Potency read?
A: inactive

Q: NC1(c2ccc(NC(=O)c3ccnc(-c4cc(C(=O)O)ccn4)c3)cc2)CC1 was tested. Which Potency did it give?
A: inactive

Q: Which Potency does the source give for C/C(=C/CCC(CO)C1CCC2(C)C3CCC4C(C)(C)C(OC5OC(CO)C(O)C(O)C5O)CC(O)C45CC35CCC12C)COC1OC(CO)C(O)C(O)C1O (stereo not given) here?
A: inactive

Q: For CC1(C)C(=O)N2c3ccccc3[C@]3(CC(n4cnc5ccccc5c4=O)C(=O)O3)[C@H]2N1O (stereo not given in full), which Potency is on record?
A: inactive

Q: How did the Potency turn out when CN1C(=O)c2ccccc2-n2c(nc3ccccc3c2=O)/C1=C/c1ccccc1 was run?
A: inactive

Q: With Cc1ccc(C)c(NC(=O)CNS(=O)(=O)c2ccc3[nH]c(=O)oc3c2)c1 as the compound, how does the Potency read?
A: inactive

Q: For CC1(C)CC[C@]2(C(=O)O)CC[C@]3(C)C(=CCC4[C@@]5(C)C[C@@H](O)[C@H](O)[C@@](C)(CO)C5[C@H](O)C[C@]43C)[C@@H]2C1 (stereo not given in full), which Potency is on record?
A: inactive

Q: Which outcome does the source give for C=C(C)C1CCC2(C(=O)O[C@@H]3O[C@H](CO[C@@H]4O[C@H](CO)[C@@H](O)[C@H](O)[C@H]4O)[C@@H](O)[C@H](O[C@@H]4O[C@@H](C)[C@H](O)[C@@H](O)[C@H]4O)[C@H]3O)CCC3(C(=O)O)C(CCC4C5(C)CCC(O)C(C)(C)C5CCC43C)C12 (stereo not given in full) here?
A: inactive [at 9.27 µM]

Q: With CC/C(=C(\c1ccc(O)cc1)c1ccc(OCCNC)cc1)c1ccccc1 as the compound, how does the Potency read?
A: inactive

Q: Which Potency does the source give for CC1=CC2/C=C(\C)CCC(O)C(=O)C(O)CC(=O)C23C(=O)NC(CC(C)C)C3C1C (stereo not given) here?
A: inactive

Q: For Cc1nnc(-c2ccc3occ(-c4ccc(S(C)=O)cc4)c3c2)o1 (stereo not given), which Potency is on record?
A: inactive

Q: COc1cc2c(cc1OC)CC(=O)N(CCCNC[C@H]1Cc3cc(OC)c(OC)cc31)CC2 was tested. Which Potency did it give?
A: inactive

Q: Which Potency does the source give for CC(C#N)C(C)O[C@@H]1O[C@H](CO)[C@@H](O)[C@H](O)[C@H]1O (stereo not given in full) here?
A: inactive

Q: Which Potency does the source give for O=C1NC(Cc2ccccc2)C(=O)N2CCCC12 (stereo not given) here?
A: inactive

Q: With CC(C)CCC[C@@H](C)[C@H]1CC[C@H]2[C@@H]3CC=C4C[C@@H](OC(=O)NCCN(C)C)CC[C@]4(C)[C@H]3CC[C@]12C as the compound, how does the Potency read?
A: inactive

Q: C=C[C@]1(C)C=C2CCC3C(C)(CCC[C@@]3(C)C(=O)O)C2CC1 (stereo not given in full) was tested. Which Potency did it give?
A: inactive

Q: With COCCN(C)Cc1ccc2nc3sc(C(=O)N(C)C4CCCCC4)cn3c2c1 as the compound, how does the Potency read?
A: inactive

Q: With CC(=O)[C@H]1CC[C@H]2[C@@H]3CC=C4C[C@@H](OS(=O)(=O)O)CC[C@]4(C)[C@H]3CC[C@]12C as the compound, how does the Potency read?
A: inactive
